Reference: PubChem BioAssay (NCI)
Compounds without any hit were thinned out: in the full panel of roughly 79,000, 15% have a hit. A number with no mark means an inactive call. The source made the active and inactive calls. No stated cut-off is given here; in the data, active means growth inhibition above about 70%; inactive means the rest.

Experiments:
[1] = NCI Yeast Anticancer Drug Screen. Data for the rad52 strain (AID 147);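 further: 0% = growth of vehicle-treated control cultures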; conditions: S. cerevisiae rad52 mutant growth inhibition, stronger effect = higher value
Procedure, shortened: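 Measured: yeast growth inhibition. System: strain with a defined DNA damage repair alteration. Reference: vehicle-treated control cultures.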

[2] = NCI Yeast Anticancer Drug Screen. Data for the wt1 strain (AID 149);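 further: 0% = growth of vehicle-treated wt1 cultures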; conditions: S. cerevisiae wt1 strain (SPY 50644) growth inhibition, stronger effect = higher value
Procedure, shortened: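 The wt1 strain was treated with compounds, and growth was compared with vehicle-treated cultures to give inhibition.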

[3] = NCI Yeast Anticancer Drug Screen. Data for the rad50EPP+ strain (AID 151);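 further: 0% = growth of vehicle-treated control cultures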; conditions: S. cerevisiae rad50 mutant strain, stronger effect = higher value
Procedure, shortened: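 One strain with a rad50 alteration (rad50EPP+) was compound-treated, its growth then compared to that of vehicle controls.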

[4] = NCI Yeast Anticancer Drug Screen. Data for the mgt1 strain (AID 153); conditions: S. cerevisiae mgt1 mutant growth inhibition, stronger effect = higher value
Procedure, shortened: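 After exposure of the mgt1 yeast mutant to compound, growth was measured and reported as inhibition compared with vehicle controls.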

[5] = NCI Yeast Anticancer Drug Screen. Data for the rad50 strain (AID 155);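 further: 0% = growth of vehicle-only cultures of the same strain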; conditions: S. cerevisiae rad50 strain growth inhibition, stronger effect = higher value
Procedure, shortened: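 Cells are treated with compound, grown, and their growth is then scored against vehicle-only cultures of the same repair-deficient yeast strain.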

[6] = NCI Yeast Anticancer Drug Screen. Data for the mec2-1 strain (AID 157); conditions: S. cerevisiae mec2-1 strain, stronger effect = higher value
Procedure, shortened: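 Test agents were screened against the mec2-1 yeast strain, with defined DNA repair or cell cycle alteration. Growth was scored as inhibition against vehicle-only controls.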

[7] = NCI Yeast Anticancer Drug Screen. Data for the rad14 strain (AID 159);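 further: 0% = growth of vehicle-treated control cultures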; conditions: S. cerevisiae rad14 strain growth inhibition, stronger effect = higher value
Procedure, shortened: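 Readout: yeast growth inhibition, referenced to vehicle-only cultures. Strain bears a defined alteration in DNA damage repair.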

[8] = NCI Yeast Anticancer Drug Screen. Data for the sgs1 mgt1 strain (AID 161);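 further: 0% = growth of cultures given vehicle only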; conditions: S. cerevisiae sgs1 mgt1 strain, stronger effect = higher value
Procedure, shortened: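 Test agents were incubated with a DNA-repair-mutant yeast strain. Growth was then read and compared against vehicle-treated controls.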

[9] = NCI Yeast Anticancer Drug Screen. Data for the cln2 rad14 strain (AID 165);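 further: 0% = growth equal to vehicle treated cultures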; conditions: S. cerevisiae cln2 rad14 strain, stronger effect = higher value
Procedure, shortened: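 Growth of compound-exposed yeast (cln2 rad14 genotype) measured and expressed as inhibition relative to vehicle.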

[10] = NCI Yeast Anticancer Drug Screen. Data for the bub3 strain (AID 167); conditions: S. cerevisiae bub3 mutant strain, stronger effect = higher value
Procedure, shortened: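 Part of a panel of yeast mutants defective in DNA damage repair or cell cycle regulation. Each strain is grown with compound, and inhibition is calculated relative to solvent-treated cultures.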

[11] = NCI Yeast Anticancer Drug Screen. Data for the wt2 strain (AID 169);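 further: 0% = growth of vehicle-treated yeast cultures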; conditions: S. cerevisiae wt2 strain growth inhibition, stronger effect = higher value
Procedure, shortened: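 Genetically defined yeast strains from a DNA-repair/cell-cycle panel were used. Compound-exposed yeast growth was measured, and the inhibition was calculated relative to vehicle treatment.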

[12] = NCI Yeast Anticancer Drug Screen. Data for the mlh1 strain (AID 171);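 further: 0% = growth of vehicle-treated control cultures of the same strain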; conditions: S. cerevisiae mlh1 strain growth inhibition, stronger effect = higher value
Procedure, shortened: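 Here the genetically defined yeast mutant is grown with each compound, and the extent to which its growth falls below that of vehicle-exposed cells is reported.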

[13] = NCI Yeast Anticancer Drug Screen. Data for the sgs1 strain (AID 173);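 further: 0% = growth of vehicle-only control cultures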; conditions: S. cerevisiae sgs1 mutant, stronger effect = higher value
Procedure, shortened: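 Relative growth inhibition, referenced to vehicle, was determined in a yeast strain with a defined alteration affecting DNA damage repair or cell cycle control after compound exposure.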

[14] = NCI Yeast Anticancer Drug Screen. Data for the mlh1 rad18 strain (AID 175); conditions: S. cerevisiae mlh1 rad18 strain growth inhibition, stronger effect = higher value
Procedure, shortened: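 In this whole-cell yeast screen, a strain with altered DNA damage repair is challenged with compound, and its growth is measured against matched vehicle-treated controls.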

[15] = NCI Yeast Anticancer Drug Screen. Data for the rad18 strain (AID 177); conditions: S. cerevisiae rad18 mutant growth inhibition, stronger effect = higher value
Procedure, shortened: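 Screen uses a yeast strain with a defined lesion in DNA damage repair; compound effect is read as loss of growth compared to untreated vehicle cultures.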

[16] = at 5.0 µM (retest, dose inferred, filed as 0.5)
[17] = at 50.0 µM (retest, dose inferred, filed as 5.0)

In the case of `CCC(=O)c1cccc2ccccc12`, the growth inhibition ([1]; at 1.2 µM) is reported as 1%, the growth inhibition ([1]; at 3.7 µM) is reported as 2% and the growth inhibition ([1]; at 11.0 µM) is reported as 1%. The growth inhibition ([1]; at 33.0 µM) was 2%, the growth inhibition ([1]; at 100.0 µM) was -1% and the growth inhibition ([2]; at 1.2 µM) was 0%. It also gave a growth inhibition ([2]; at 3.7 µM) of 1%, a growth inhibition ([2]; at 11.0 µM) of 3% and a growth inhibition ([2]; at 33.0 µM) of 0%. The growth inhibition ([2]; at 100.0 µM) was -4%, the growth inhibition ([3]; at 1.2 µM) was 6% and the growth inhibition ([3]; at 3.7 µM) was 11%. For the same compound, the growth inhibition ([3]; at 11.0 µM) was 27%, the growth inhibition ([3]; at 33.0 µM) was 48% and the growth inhibition ([3]; at 100.0 µM) was 86% (active). It also gave a growth inhibition ([4]; at 1.2 µM) of 1%, a growth inhibition ([4]; at 3.7 µM) of -1% and a growth inhibition ([4]; at 11.0 µM) of 0%. The growth inhibition ([4]; at 33.0 µM) was 15%, the growth inhibition ([4]; at 100.0 µM) was 3% and the growth inhibition ([5]; at 1.2 µM) was 0%. The growth inhibition ([5]; at 3.7 µM) was -1%, the growth inhibition [5, 16] was -14% and the growth inhibition ([5]; at 11.0 µM) was 1%. For the same compound, the growth inhibition ([5]; at 33.0 µM) was 0%, the growth inhibition [5, 17] was 2% and the growth inhibition ([5]; at 50.0 µM) was 14.7%. For the same compound, the growth inhibition ([5]; at 100.0 µM) was -3%, the growth inhibition ([6]; at 1.2 µM) was -2% and the growth inhibition ([6]; at 3.7 µM) was 0%. The growth inhibition [6, 16] was 5%, the growth inhibition ([6]; at 11.0 µM) was -2% and the growth inhibition ([6]; at 33.0 µM) was -1%. The growth inhibition [6, 17] was 4%, the growth inhibition ([6]; at 50.0 µM) was 19.2% and the growth inhibition ([6]; at 100.0 µM) was -1%. It also gave a growth inhibition ([7]; at 1.2 µM) of -1%, a growth inhibition ([7]; at 3.7 µM) of -2% and a growth inhibition ([7]; at 11.0 µM) of -1%. The growth inhibition ([7]; at 33.0 µM) was -1%, the growth inhibition ([7]; at 100.0 µM) was 4% and the growth inhibition [8, 16] was -4%. The growth inhibition [8, 17] was 52%, the growth inhibition ([8]; at 50.0 µM) was 20% and the growth inhibition [9, 16] was 12%. It also gave a growth inhibition [9, 17] of 18%, a growth inhibition ([9]; at 50.0 µM) of 46.5% and a growth inhibition ([10]; at 1.2 µM) of -6%. The growth inhibition ([10]; at 3.7 µM) was -6%, the growth inhibition [10, 16] was 11% and the growth inhibition ([10]; at 11.0 µM) was -6%. For the same compound, the growth inhibition ([10]; at 33.0 µM) was -8%, the growth inhibition [10, 17] was 23% and the growth inhibition ([10]; at 50.0 µM) was -4.8%. For the same compound, the growth inhibition ([10]; at 100.0 µM) was 4%, the growth inhibition ([11]; at 1.2 µM) was 1% and the growth inhibition ([11]; at 3.7 µM) was 2%. For the same compound, the growth inhibition ([11]; at 11.0 µM) was 3%, the growth inhibition ([11]; at 33.0 µM) was 1% and the growth inhibition ([11]; at 100.0 µM) was 1%. For the same compound, the growth inhibition ([12]; at 1.2 µM) was 3%, the growth inhibition ([12]; at 3.7 µM) was 2% and the growth inhibition ([12]; at 11.0 µM) was 2%. For the same compound, the growth inhibition ([12]; at 33.0 µM) was 1%, the growth inhibition ([12]; at 100.0 µM) was 4% and the growth inhibition ([13]; at 1.2 µM) was 1%. The growth inhibition ([13]; at 3.7 µM) was 3%, the growth inhibition ([13]; at 11.0 µM) was 4% and the growth inhibition ([13]; at 33.0 µM) was 3%. It also gave a growth inhibition ([13]; at 100.0 µM) of 14%, a growth inhibition [14, 16] of 7% and a growth inhibition [14, 17] of 28%. It also gave a growth inhibition ([14]; at 50.0 µM) of -14.7%, a growth inhibition ([15]; at 1.2 µM) of 1% and a growth inhibition ([15]; at 3.7 µM) of -1%. The growth inhibition ([15]; at 11.0 µM) was -14%, the growth inhibition ([15]; at 33.0 µM) was 0% and the growth inhibition ([15]; at 100.0 µM) was -2%.
